# Inconclusive results are not listed. A call without a number means that no potency is given here. Calls of active or inactive are those of the source. Unless noted, the call rests on the fitted dose curve; in most records, active means well fitted curve in the direction sought with a large enough effect in the repeat runs; inconclusive means weak or mixed curves; inactive means no such curve, though single readings can be large; an effect the other way counts as inactive or inconclusive.
# Target: Cytochrome P450 2C9 (Homo sapiens) (UniProt P11712)
# Sequence (P11712 whole entry, looked up): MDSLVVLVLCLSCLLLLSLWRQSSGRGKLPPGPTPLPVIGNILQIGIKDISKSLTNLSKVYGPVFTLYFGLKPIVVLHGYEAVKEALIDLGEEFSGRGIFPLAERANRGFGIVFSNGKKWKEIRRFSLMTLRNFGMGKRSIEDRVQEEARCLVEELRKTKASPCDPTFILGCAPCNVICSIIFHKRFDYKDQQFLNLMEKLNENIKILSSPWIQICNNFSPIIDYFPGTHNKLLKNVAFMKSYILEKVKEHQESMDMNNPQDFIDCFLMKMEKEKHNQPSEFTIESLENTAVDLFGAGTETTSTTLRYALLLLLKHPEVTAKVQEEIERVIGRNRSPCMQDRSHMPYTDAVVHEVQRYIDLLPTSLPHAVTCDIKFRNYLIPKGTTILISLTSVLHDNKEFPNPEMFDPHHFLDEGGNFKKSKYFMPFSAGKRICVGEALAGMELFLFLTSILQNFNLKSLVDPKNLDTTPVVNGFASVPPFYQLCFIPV
# Assay: Cytochrome P450 family 2 subfamily C member 9 (CYP2C9) small molecule antagonists: luciferase biochemical (cell-free) qHTS assay (AID 1645842); further: nearly all actives have a fitted effect of over 55% in size
# Conditions: P450-Glo CYP2C9 enzyme assay, luciferin luminescence; series mostly up to 57.4 µM
# Outline: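 Luminescence, after 20 min with luciferin detection reagent, reflected CYP2C9 turnover during a 1 h NADPH-driven reaction at 37C. Enzyme-substrate mix contained 0.4% bovine serum albumin and was preincubated with compound 10 min at room temperature.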
# Potency means the concentration at half of the fitted maximal effect.
row,SMILES,Potency
1,CCCCOC(=O)CC(CC(=O)OCCCC)(OC(C)=O)C(=O)OCCCC,1.74 µM (active)
2,O=S(=O)(O)c1ccc(O)cc1,inactive
3,CC1(C)OC[C@@H]2O[C@@]3(C(=O)O)OC(C)(C)O[C@H]3[C@@H]2O1,inactive
4,COc1cc(NS(=O)(=O)c2ccc(N)cc2)ncn1,inactive
5,Cc1nc(-c2ccc(Cl)cc2)oc1COC(C)(C)C(=O)O,inactive
6,C/C=C/c1ccc(O)c(OC)c1,2.19 µM (active)
7,Cc1c(-c2ccccc2)oc2c(C(=O)OCCN3CCCCC3)cccc2c1=O,inactive
8,CCCCN1C[C@H](O)[C@@H](O)[C@H](O)[C@H]1CO,inactive
9,CCCCC(CC)CN1CN(CC(CC)CCCC)CC(C)(N)C1 (centres undefined),inactive
10,CCN(CC)CCOC(=O)C(Cc1cccc2ccccc12)CC1CCCO1 (centres undefined),inactive
11,CCOc1ccccc1C(N)=O,inactive
12,CN1CCN(C2=Nc3ccccc3Sc3ccc(Cl)cc32)CC1,inactive
13,CC(=O)OC[C@H]1O[C@@H](n2ncc(=O)[nH]c2=O)[C@H](OC(C)=O)[C@@H]1OC(C)=O,inactive
14,NC1CCN(c2nc3c(cc2F)c(=O)c(C(=O)O)cn3-c2ccc(F)cc2F)C1 (centres undefined),inactive
15,C[N+]1(C)CCC(=C(c2ccccc2)c2ccccc2)CC1,inactive
16,CCCCNc1ccc(C(=O)OCCOCCOCCOCCOCCOCCOCCOCCOCCOC)cc1,6.92 µM (active)
17,CCc1oc2ccccc2c1C(=O)c1cc(I)c(O)c(I)c1,0.347 µM (active)
18,CC1CCc2c(N3CCC(O)CC3)c(F)cc3c(=O)c(C(=O)O)cn1c23 (centres undefined),inactive
19,N#CCC(=O)NN,inactive
20,O=C(CCN1CCN2CCCC2C1)N1c2ccccc2Sc2ccc(Cl)cc21 (centres undefined),inactive
21,COc1cc(O)c(C(=O)c2ccccc2)cc1S(=O)(=O)O,inactive
22,CCCN(CCc1cccs1)[C@H]1CCc2c(O)cccc2C1,inactive
23,O=C(Nc1ncc([N+](=O)[O-])s1)c1cccs1,9.77 µM (active)
24,CCCc1ncc(C[n+]2ccccc2C)c(N)n1,inactive
25,CCOC(=O)[C@@](C)(N)Cc1ccc(O)c(O)c1,inactive

# Test system: not listed separately
# Assay: Primary qHTS for inhibitors of nuclear receptor binding SET domain protein 2 (NSD2) in an isogenic RCH-ACV NSD2 p.E1099K mutant (9B) (AID 1645876; active means well fitted curve in the direction sought with a large enough effect; an effect the other way counts as inactive or inconclusive; further: nearly all actives have a fitted effect of over 70% in size)
# Conditions: RCH-ACV (leukaemia line) NSD2 E1099K (9B) viability, CellTiter-Glo, 72 h; series mostly up to 44.9 µM
row,SMILES,Potency
1,CCCCOC(=O)CC(CC(=O)OCCCC)(OC(C)=O)C(=O)OCCCC,inactive
2,O=S(=O)(O)c1ccc(O)cc1,inactive
3,NC(=O)n1c(O)c(C(=O)c2cccs2)c2cc(Cl)ccc21,inactive
4,Cc1c(-c2ccccc2)oc2c(C(=O)OCCN3CCCCC3)cccc2c1=O,inactive
5,CCCCN1C[C@H](O)[C@@H](O)[C@H](O)[C@H]1CO,inactive
6,O[C@@H](c1cc(C(F)(F)F)nc2c(C(F)(F)F)cccc12)[C@H]1CCCCN1,7.5 µM (active)
7,CCOc1ccccc1C(N)=O,18.8 µM (active)
8,CC1CCc2c(N3CCC(O)CC3)c(F)cc3c(=O)c(C(=O)O)cn1c23 (centres undefined),inactive
9,N#CCC(=O)NN,inactive

# Reference: PubChem BioAssay (NCATS)
